Activity calls are given as the source filed them.

Assay [1] in a line: anti-His antibody binders, primary screen, artefact control for SMM control protein annotation, biochemical, small-molecule microarray, 635 nm fluorescence (AID 1128).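 Further: score merges feature fluorescence with signal-to-noise for each printed compound spot.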 Conditions: anti-His Alexa647 antibody binding, higher = more signal.
The test system of assay [2] is Human papillomavirus type 1a E7 protein (residues 1-88). Kind of assay: HPV1a E7 small-molecule binders, primary screen, biochemical, small-molecule microarray, residues 1-88, 635 nm (AID 1129). Conditions: small-molecule microarray binding, fluorescence 635 nm; higher = more signal.
In assay [3] the target is Focal adhesion kinase 1 (Homo sapiens) (UniProt Q05397). Kind of assay: small-molecule microarray binders of FAK, primary screen, biochemical, 635/667 nm fluorescence, BSA, DTT (AID 1130).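 Further: composite of spot emission at 667 nm and signal to noise over triplicate slides.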 Conditions: PTK2 binding, 635 nm fluorescence, higher = more signal.
Assay [4] concerns Fibrinogen (Alexa647-labelled). Put plainly: fibrinogen binders on compound microarrays, profiling panel, artefact control for SMM control-protein annotation, biochemical, small-molecule microarray, 635/667 nm fluorescence (AID 1131).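 Further: z-score merges 667 nm fluorescence with per-spot signal-to-noise over triplicate slides.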 Conditions: fibrinogen-A647 binding fluorescence, higher = more signal.
The target of assay [5] is Follistatin (Homo sapiens) (UniProt P19883). Kind of assay: follistatin binders on small-molecule microarrays, primary screen, biochemical, small-molecule microarray, 635/667 nm fluorescence (AID 1132). Conditions: FST binding, 635 nm fluorescence, higher = more signal.
Assay [6] has as its target Fibroblast growth factor 2 (Homo sapiens) (UniProt P09038). Kind of assay: FGF2 binders on small-molecule microarrays, primary screen, biochemical, small-molecule microarray, 635/667 nm fluorescence (AID 1133). Conditions: small-molecule microarray binding, FGF2, fluorescence 635/667; higher = more signal.
Assay [7] in a line: mitochondrial membrane potential change in A549 cells, profiling panel, cell-based, JC-1 fluorescence, basal, 24 h, 100 nL (AID 1138).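 Further: A549 lung adenocarcinoma cells under basal conditions with no added stimulus; test concentration not given here.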 Conditions: higher = more signal.
The test system of the next assay is Lefty1. Put plainly: Lefty1 binders on small-molecule microarrays, primary screen, biochemical, small-molecule microarray, 635/667 nm fluorescence (AID 1139). Conditions: small-molecule microarray binding, fluorescence 635/667; higher = more signal.
The test system of assay [8] is wheat germ agglutinin (Triticum aestivum), Alexa647-labelled. Kind of assay: wheat germ agglutinin binders on compound microarrays, profiling panel, artefact control for SMM control-protein annotation, biochemical, small-molecule microarray, 635/667 nm fluorescence (AID 1140).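 Further: score merges 667 nm feature emission with signal to noise over triplicate slides.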 Conditions: WGA-A647 binding, 635 nm fluorescence, higher = more signal.
Assay [9] deals with Luciferin 4-monooxygenase (Photinus pyralis) (UniProt P08659). Put plainly: firefly luciferase enzyme inhibitors, primary screen, biochemical, luminescence, purified enzyme, 2006 set (AID 1141).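 Further: cell-free assay with purified firefly luciferase at 100 ng per well in PBS; test concentration not given here.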 Conditions: SteadyGlo luminescence, 30 min, higher = more signal, called active from +8 up or from −8 down.
Sequence of Luciferin 4-monooxygenase (Photinus pyralis) (P08659 whole entry, looked up): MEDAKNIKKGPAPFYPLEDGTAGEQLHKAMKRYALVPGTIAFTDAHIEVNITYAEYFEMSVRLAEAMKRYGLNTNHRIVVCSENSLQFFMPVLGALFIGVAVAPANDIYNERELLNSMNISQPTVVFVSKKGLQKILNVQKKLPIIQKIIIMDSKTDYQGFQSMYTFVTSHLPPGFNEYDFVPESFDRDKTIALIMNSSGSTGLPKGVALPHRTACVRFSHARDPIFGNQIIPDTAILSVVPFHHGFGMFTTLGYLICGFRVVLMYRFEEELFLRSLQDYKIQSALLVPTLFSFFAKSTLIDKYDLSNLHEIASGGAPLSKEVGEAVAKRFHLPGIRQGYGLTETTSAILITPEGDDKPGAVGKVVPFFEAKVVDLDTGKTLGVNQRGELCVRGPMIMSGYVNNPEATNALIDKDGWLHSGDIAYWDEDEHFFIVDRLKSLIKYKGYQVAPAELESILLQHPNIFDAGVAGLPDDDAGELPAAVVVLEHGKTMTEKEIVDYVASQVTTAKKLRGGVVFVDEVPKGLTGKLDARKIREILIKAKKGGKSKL

Sequence of Focal adhesion kinase 1 (Homo sapiens) (Q05397 whole entry, looked up): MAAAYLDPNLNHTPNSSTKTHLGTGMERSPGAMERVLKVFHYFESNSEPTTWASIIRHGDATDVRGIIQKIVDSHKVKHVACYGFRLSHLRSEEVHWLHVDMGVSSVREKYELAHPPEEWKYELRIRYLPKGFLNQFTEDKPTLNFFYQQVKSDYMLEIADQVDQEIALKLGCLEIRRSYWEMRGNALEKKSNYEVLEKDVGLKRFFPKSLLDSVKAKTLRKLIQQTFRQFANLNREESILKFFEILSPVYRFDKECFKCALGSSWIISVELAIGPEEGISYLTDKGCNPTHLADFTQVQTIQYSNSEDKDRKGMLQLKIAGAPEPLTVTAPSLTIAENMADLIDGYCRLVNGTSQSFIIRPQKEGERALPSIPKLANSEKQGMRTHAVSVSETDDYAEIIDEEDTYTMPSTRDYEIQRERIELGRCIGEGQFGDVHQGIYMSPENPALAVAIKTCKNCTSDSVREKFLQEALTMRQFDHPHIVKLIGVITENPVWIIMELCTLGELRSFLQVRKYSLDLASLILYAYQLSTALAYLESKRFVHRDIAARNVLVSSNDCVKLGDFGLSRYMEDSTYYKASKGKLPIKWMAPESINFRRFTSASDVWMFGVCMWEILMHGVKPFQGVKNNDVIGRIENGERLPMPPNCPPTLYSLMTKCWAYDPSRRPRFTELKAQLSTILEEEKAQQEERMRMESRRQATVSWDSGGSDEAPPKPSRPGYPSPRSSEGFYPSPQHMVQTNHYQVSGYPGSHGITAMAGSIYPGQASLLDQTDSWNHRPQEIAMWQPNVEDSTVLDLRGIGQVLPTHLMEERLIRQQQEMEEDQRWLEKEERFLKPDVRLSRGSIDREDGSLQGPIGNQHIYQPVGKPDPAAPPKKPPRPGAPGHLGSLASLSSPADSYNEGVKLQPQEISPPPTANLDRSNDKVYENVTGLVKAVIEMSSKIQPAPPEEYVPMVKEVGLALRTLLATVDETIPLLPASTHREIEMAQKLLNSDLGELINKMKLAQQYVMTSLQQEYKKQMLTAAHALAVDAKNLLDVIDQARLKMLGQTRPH
Sequence of Follistatin (Homo sapiens) (P19883 whole entry, looked up): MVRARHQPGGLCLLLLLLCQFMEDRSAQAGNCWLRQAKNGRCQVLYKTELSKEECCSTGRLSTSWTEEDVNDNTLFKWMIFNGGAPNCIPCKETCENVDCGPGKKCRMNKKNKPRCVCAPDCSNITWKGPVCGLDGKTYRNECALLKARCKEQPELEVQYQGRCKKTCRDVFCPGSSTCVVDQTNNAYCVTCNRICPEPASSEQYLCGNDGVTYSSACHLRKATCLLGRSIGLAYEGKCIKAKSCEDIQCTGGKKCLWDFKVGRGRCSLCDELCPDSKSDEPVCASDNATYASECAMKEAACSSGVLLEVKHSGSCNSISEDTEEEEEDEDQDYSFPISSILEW
Sequence of Fibroblast growth factor 2 (Homo sapiens) (P09038 whole entry, looked up): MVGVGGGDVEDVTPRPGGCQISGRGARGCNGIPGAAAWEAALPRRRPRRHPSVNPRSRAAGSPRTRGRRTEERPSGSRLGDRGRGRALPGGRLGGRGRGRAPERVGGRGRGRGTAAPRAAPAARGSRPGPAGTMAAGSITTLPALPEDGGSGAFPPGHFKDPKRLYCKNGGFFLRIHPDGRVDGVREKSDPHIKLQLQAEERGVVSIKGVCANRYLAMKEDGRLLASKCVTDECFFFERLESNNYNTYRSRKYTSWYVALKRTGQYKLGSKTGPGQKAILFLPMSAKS

`COc1ccc([Si](C)(C)[C@@H]2[C@@H](CC(=O)N3Cc4ccccc4C[C@H]3CO)O[C@]3(C(=O)N(Cc4cccc(N5CCCCC5=O)c4)c4ccccc43)[C@H]2C)cc1`: the composite z-score in assay [1] amounted to 1.02; in [2], 1.13; in assay [3], 0.739; in [4] it was 0.641; in assay [5] it was 1.36; in assay [6], 1.57. Besides, the composite z-score with Lefty1 amounted to 1.5; in [8] it was 0.676. Also, the z-score in assay [7] is -0.96; in assay [9], 0.227 (inactive).

For `CCC[C@@H]1C[C@@]1(CCC)[C@@H](NC(=O)c1cccs1)c1ccc(Cl)cc1`, the composite z-score was -0.449 in assay [1]; -0.375 in [2]; -0.352 in [3]; 0.7 in [4]; -1.42 in assay [5]; -0.639 in [6]. The composite z-score with Lefty1 is -1.69; in assay [8], 0.152. The z-score in assay [7] was -0.101; in assay [9], -2.2 (inactive).

Regarding `CCOC(=O)C[C@H]1[C@H](OC(=O)Cc2ccc3c(c2)OCO3)[C@@H](NC(=O)c2ccccc2)c2cc(OCCCO)ccc2N1C(=O)c1ccc2ccccc2n1`, the composite z-score in assay [1] is 0.0936; in [2] it was 0.445; in assay [3] it was -0.0584; in [4] it was 0.204; in assay [5], 0.166; in [6], 0.77. Further, the composite z-score with Lefty1 worked out at 0.447; in [8], 0.473. In addition, the z-score in [7] was 0.925; in assay [9], -1.43 (inactive).

As to `COC(=O)[C@]1(Cc2ccccc2CN=[N+]=[N-])N=C(c2ccc(OCCCO)cc2)O[C@@H]1c1ccccc1`, the composite z-score was 0.652 in assay [1]; -1.81 in assay [2]; -0.435 in assay [3]; 0.0713 in [4]; -0.562 in assay [5]; -0.782 in assay [6]. Besides, the composite z-score with Lefty1 is -0.429; in assay [8], 0.441. Further, the z-score in [7] is -0.0525; in assay [9] it was -1.02 (inactive).

For the compound `COCCOC(=O)N1C(=O)[C@@]2(c3cc(C#CCCO)ccc31)[C@H](c1ccc(OCCO)cc1)N1[C@H](c3ccccc3)[C@H](c3ccccc3)OC(=O)[C@H]1[C@@H]2C(=O)N1CCc2cc(OC)c(OC)cc2C1`, the composite z-score stood at 1.2 in assay [1]; 1.19 in [2]; 0.81 in assay [3]; 0.249 in assay [4]; 1.22 in assay [5]; 1.11 in assay [6]. Besides, the figures for the composite z-score (in the assay with Lefty1; in [8]) were 1.08 and 0.0877, respectively. The z-score was -0.633 in [7] and -0.856 (inactive) in [9].

On to `Cc1cc(C)c(C(O)C2C=CC3C(=O)N(c4ccccc4)C(=O)C3N2Nc2ccc([N+](=O)[O-])cc2)c(C)c1` (stereo not given), for which the composite z-score came to 0.945 in assay [1]; 1.22 in [2]; 0.434 in assay [3]; 1.02 in assay [4]; 1.08 in [5]; 0.504 in [6]. For the same compound, the composite z-score in the assay on Lefty1 was determined as 0.648; in [8], 0.71. The z-score was -0.712 in [7] and 1.12 (inactive) in assay [9].

With `O=C(O)[C@@]1(Cc2ccccc2)COC(c2ccc(OCCCO)cc2)=N1`, the composite z-score in assay [1] was -0.951; in [2], -0.915; in assay [3], -0.375; in assay [4] it was -2.33; in assay [5] it was 0.24; in assay [6], -0.33. Moreover, the composite z-score with Lefty1 is -1.18; in [8], -0.723. For the same compound, the figures for the z-score in assay [7] and in assay [9] were 0.315 and -3.65 (inactive), respectively.

`C[N+](C)(C)CCCC[C@@H]1NC(=O)[C@@H]2C[C@H](C(=O)NCCCCCNC(=O)CS)[C@H](c3cccc(OCCO)c3)N2C1=O`: the composite z-score amounted to 0.664 in [1]; 0.14 in [2]; 0.0046 in assay [3]; 0.909 in assay [4]; 1.25 in assay [5]; 1.5 in assay [6]. Besides, the composite z-score with Lefty1 stood at 0.272; in assay [8] it was 0.134. The z-score in assay [7] was 1.71; in assay [9], -1.68 (inactive).

With `[N-]=[N+]=NCc1ccccc1[C@H]1OC(c2ccc(OCCCO)cc2)=N[C@@]1(Cc1ccccc1)C(N)=O`, the composite z-score was 1.85 in [1]; 1.24 in assay [2]; 0.5 in assay [3]; 1.04 in assay [4]; 0.405 in assay [5]; -0.135 in assay [6]. Further, the composite z-score with Lefty1 is -0.572; in [8], 1.37. The z-score in assay [7] was 2.44; in assay [9], -1.89 (inactive).

Regarding `O=c1c2ccc(Br)cc2nc(-c2ccccc2)n1Cc1cccc(O)c1`, the composite z-score in [1] worked out at 0.741; in assay [2], 0.988; in [3], 0.551; in assay [4], 0.671; in assay [5], 0.346; in assay [6], 0.283. For the same compound, the composite z-score was -0.0693 in the assay with Lefty1 and 1.05 in assay [8]. For the same compound, the results for the z-score in assay [7] and in assay [9] were 0.836 and -0.273 (inactive), respectively.

Take `O=C1NC(=O)C2C1C=CC(C(O)CCc1ccccc1)N2Nc1ccccn1` (stereo not given): the composite z-score is -0.0572 in assay [1]; 0.495 in assay [2]; 0.318 in assay [3]; 0.415 in assay [4]; 0.269 in [5]; -0.157 in [6]. The composite z-score in the assay on Lefty1 was -0.139; in assay [8], 0.589. The z-score in assay [7] was 0.681; in assay [9] it was -1.13 (inactive).

Regarding `COC(=O)[C@@]1(Cc2ccc(F)cc2)[C@@H]2[C@@H](CC(=O)[C@H]2CC(=O)C(=O)N2CCCC2)CN1C(=O)c1ccccc1`, the composite z-score worked out at 0.266 in [1]; 1.24 in assay [2]; 1.51 in assay [3]; 0.931 in assay [4]; 0.95 in assay [5]; 0.455 in assay [6]. Besides, the composite z-score in the assay on Lefty1 was -1.01; in [8], 0.772. Besides, the z-score in assay [7] is 0.694; in assay [9], 2.19 (inactive).

For `CC1CC/C=C\[C@H]2OC34C=CCN(Cc5ccccc5)C(=O)[C@H]3N(CCO)C(=O)[C@@H]4C2C(=O)O1` (stereo not given in full), the composite z-score in assay [1] was 0.364; in assay [2] it was 0.324; in assay [3], -0.106; in assay [4], -0.785; in assay [5], -0.418; in assay [6], -0.43. The composite z-score with Lefty1 was -0.592; in [8], -0.162. Besides, the z-score is -0.322 in assay [7] and -0.573 (inactive) in [9].

As to `CC[C@@H]1[C@@H]2C3C(=O)N(CC)C(=O)C3CC(=O)[C@@H]2[C@H](c2ccc(C)cc2)N1S(=O)(=O)c1ccc(C)cc1` (stereo not given in full), the composite z-score in [1] was 0.189; in assay [2] it was 1.2; in assay [3], 0.381; in assay [4] it was -0.826; in assay [5] it was 0.573; in assay [6] it was -0.415. The composite z-score in the assay on Lefty1 worked out at 0.417; in assay [8], 0.519. The z-score in [7] is -0.0765; in assay [9], 1.46 (inactive).

As for `C[C@H]1ON(c2ccccc2)[C@@H](c2ccccc2)[C@@H]1C(=O)N1C(=O)OC[C@@H]1c1ccccc1`, the composite z-score in assay [1] was found to be 0.143; in [2], 0.718; in assay [3] it was 0.784; in [4] it was 0.894; in assay [5], 1.12; in assay [6], 0.986. The composite z-score in the assay with Lefty1 came out at 0.5; in assay [8] it was 0.014. Also, the z-score in [7] is -0.21; in [9] it was 0.422 (inactive).

The values are drawn from PubChem BioAssay.
